Screening results: PubChem, National Center for Advancing Translational Sciences (NCATS)
KB-V1 MDR tox: qHTS assay for MDR1-selective chemotherapeutics: Primary screen using the drug-selected MDR subline cells KB-V1; hit rate 3.4% among 400,000; AID 1347076, 2019; Potency, µM (top dose mostly 46.1 µM), usual class: cytotoxic; KB-V1 MDR cells viability, CellTiter-Glo, 72 h; further: nearly all actives have a fitted effect of over 60% in size
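Potencies derive from concentration-effect curves fitted to normalized luminescence (CellTiter-Glo) of KB-V1 cells treated for 72 h at 37 degrees C in phenol-red-free DMEM containing 10% FBS.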
KB-3-1 cytotox: qHTS assay for MDR1-selective chemotherapeutics: Primary screen using the parental adenocarcinoma cell KB-3-1. AID 1347075, 2019. Potency, µM (series often up to 46.1 µM), hits mostly cytotoxic. hit rate 1.4% among 400,000. KB-3-1 viability, CellTiter-Glo ATP luminescence, 72 h; further: nearly all actives have a fitted effect of over 60% in size
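KB-3-1 cells, DMEM (no phenol red) + 10% FBS; compound by pin transfer, 72 h, 37 °C. Readout: CellTiter-Glo luminescence after 10 min. Data normalized, curve-fitted.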
SW480 rereplic: A quantitative high throughput screen for small molecules that induce DNA re-replication in SW480 colon adenocarcinoma cells; SW480 DNA re-replication, Hoechst DNA content imaging, 48 h; Potency, µM (top dose mostly 46.1 µM), hits mostly activators; hit rate 1.8% among 340,000; AID 624297, 2012; further: nearly all actives have a fitted effect of over 55% in size
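Treated cells incubate 48 hr (37 C, 5% CO2), are stained 40 min with Hoechst, and nuclear fluorescence is enumerated; a rise in nuclei with high DNA signal marks re-replication.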
PINK1 modulator: A Quantitative High throughput Screen to Identify Chemical Modulators of PINK1 Expression; PINK1 immunofluorescence, high-content cytometry, 24 h; Potency, µM (series often up to 76.6 µM), usual class: activators; hit rate 0.2% among 410,000; AID 624263, 2012; active means well fitted activation curve with a large enough effect; inconclusive means small, poorly fitted or top-dose-only effect; cell line not stated here; further: nearly all actives have a fitted effect of over 65% in size
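Stable cell line treated 24 h with compounds at 5 concentrations (CCCP controls), then fixed and immunostained for PINK1 plus nuclear and cell stains; PINK1 immunofluorescence quantified by laser-scanning microplate cytometry.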
PTAP TSG101 blk: qHTS Assay for Iinhibitors of HIV-1 Budding by Blocking the Interaction of PTAP/TSG101; Tumor susceptibility gene 101 protein (Homo sapiens), Q99816; Fluorescence polarization, FITC-PTAP peptide / Tsg101 binding; Potency, µM (highest dose often 115 µM), actives largely listed as inhibitors; 340,000 tested, under 10 active; AID 493005, 2010; active means well fitted inhibition curve with a large enough effect in the main read-out, with a control signal flat, not every such curve was filed as active; inconclusive means small, poorly fitted or top-dose-only effect, or effect the other way, or a change in a side signal; inactive means no such curve, though single readings can be large or run the other way
Target sequence (Q99816 whole entry, looked up): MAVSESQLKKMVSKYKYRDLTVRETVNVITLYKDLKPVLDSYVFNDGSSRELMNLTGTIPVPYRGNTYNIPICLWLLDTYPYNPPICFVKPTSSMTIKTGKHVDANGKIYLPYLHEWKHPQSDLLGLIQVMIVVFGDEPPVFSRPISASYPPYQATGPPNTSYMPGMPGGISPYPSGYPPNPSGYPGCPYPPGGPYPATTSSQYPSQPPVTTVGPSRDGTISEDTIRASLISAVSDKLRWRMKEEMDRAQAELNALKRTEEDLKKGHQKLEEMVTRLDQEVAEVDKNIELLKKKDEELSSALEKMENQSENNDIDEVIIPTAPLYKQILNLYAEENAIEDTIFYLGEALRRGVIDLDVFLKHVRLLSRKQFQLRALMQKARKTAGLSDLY
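Steps: Tsg101 binding domain dispensed (10 uM final), compounds pinned in DMSO, FITC-labeled PTAP-motif peptide added (50 nM final); after 20 min binding at room temperature, polarization measured.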
MCF10A rereplic: A quantitative high throughput screen for small molecules that induce DNA re-replication in MCF 10a normal breast cells. MCF 10A DNA re-replication, Hoechst nuclear intensity, 48 h. Potency, µM (top dose mostly 46.1 µM), actives largely listed as activators. hit rate 2.9% among 350,000. AID 624296, 2012; further: nearly all actives have a fitted effect of over 50% in size
A number is an active result; . = inactive; ? = inconclusive; / = no result shown; [ ] = another dose, or the depositor's remark. Compounds with a hit are over-represented: about 6.8% of the library has one in this group of screens. Unless noted, the call rests on the fitted dose curve; in most records, active means well fitted curve in the direction sought with a large enough effect; inconclusive means small, poorly fitted or top-dose-only effect, or another doubt; inactive means no such curve, though single readings can be large; an effect the other way counts as inactive or inconclusive.

SMILES	KB-V1 MDR tox	KB-3-1 cytotox	SW480 rereplic	PINK1 modulator	PTAP TSG101 blk	MCF10A rereplic
CCC1=Nc2cc(C(=O)NC3CCCC3)ccc2Sc2ccc(Cl)cc21	2.91µM	5.8µM	/	.	/	/
CCOc1ccc(C(=O)NCCc2csc(-c3ccc(C(F)(F)F)cc3)n2)cc1OCC	/	/	/	.	/	/
Cc1nc(Nc2nc(CSc3ccc(Cl)cc3)cc(=O)[nH]2)nc2ccccc12	.	.	?	.	.	.
Oc1cccc(C(O)CNCc2ccc(-c3ccccc3)cc2)c1 (stereo not drawn)	?	?	?	.	.	16µM
COc1ccc2nc(-c3ccccc3)cc(C(=O)OCC(=O)N3CCCCC3)c2c1	?	?	21µM	.	.	.
CC(C)NCC(O)Cn1c2c(c3ccccc31)CCc1c-2cnn1-c1ccccc1 (stereo not drawn)	21µM	16µM	.	.	.	18µM
O=C(NC1=NCCS1)c1cc(-c2cccc(Br)c2)nc2ccccc12	14.6µM	?	.	.	.	?
COc1cc(=O)n2c(c1C(=O)N(C)Cc1ccsc1)CCN(Cc1c(C)nc3sccn13)CC2	/	/	/	.	/	/
Cc1ccc(C)c(CNC(=O)C2CCN(c3nc4ccccc4nc3C(F)(F)F)CC2)c1	.	.	/	.	/	/
COc1cc(/C=N/Nc2ccc(C(=O)O)cc2)ccc1O	.	.	.	.	.	.
Cc1ccccc1SCC(=O)NNC(=O)c1ccccc1O	.	.	13µM	.	.	.
O=C(CSc1nnc(CNC(=O)C23CC4CC(CC(C4)C2)C3)n1-c1ccccc1)Nc1ccc(F)cc1	.	.	.	.	.	.
COc1cccc(CN2CCN(Cc3cc(OC)c(OC)cc3[N+](=O)[O-])CC2)c1	21µM	.	.	.	.	.
CCC1CN(CCNC(=O)c2ccc(C#CC(C)(C)O)cc2)Cc2cc(OC)ccc2O1 (stereo not drawn)	/	/	/	.	/	/
COc1ccc(C2=Nn3c(nnc3-c3ccccc3Cl)SC2)cc1OCC1CC1	?	2.91µM	16.4µM	.	.	?
Cn1nnnc1SCC(=O)Nc1ccc(Oc2ccc(Cl)cc2)cc1	.	.	14.6µM	/	.	8.2µM
O=C(COC(=O)CNC(=O)c1ccc([N+](=O)[O-])o1)Nc1ncc(C(F)(F)F)cc1Cl	?	.	.	.	.	16.4µM
COc1cccc2c(SCC(=O)N/N=C/c3ccc(O)cc3O)cc(C)nc12	.	?	7.31µM	.	.	14.6µM
COc1cc(Cl)c(C)cc1NC(=O)CSc1nc2c(c(=O)[nH]1)CCC2	.	.	/	.	/	/
Cc1ccc(C(CCN(Cc2ccccc2)C(=O)c2ccco2)c2ccco2)cc1 (stereo not drawn)	?	.	.	.	.	?
COc1ccc(CNC(=O)c2cnn3c(C)c(Cc4ccc(F)cc4)c(C)nc23)cc1	.	.	/	.	/	/
c1ccc(N2N=C(c3cccs3)CC2c2ccco2)cc1 (stereo not drawn)	.	.	8.2µM	.	.	8.2µM
O=C1/C(=C/c2cccnc2)CCc2c1[nH]c1ccccc21	13µM	.	21µM	.	.	?
COc1ccc(-c2nnn3c2nc(NCc2ccccc2)c2ccccc23)cc1	.	.	?	.	.	1.64µM
CCOc1ccc(CSC(=N)N)cc1Cl	.	.	?	.	.	18.4µM
SMILES	KB-V1 MDR tox	KB-3-1 cytotox	SW480 rereplic	PINK1 modulator	PTAP TSG101 blk	MCF10A rereplic
Cc1noc(C)c1C(=O)Nc1sc2c(c1C(N)=O)CCCCC2	21µM	.	.	.	.	.
Cc1ccc(S(=O)(=O)N2CCCCC2C(=O)N2CCN(Cc3ccccc3)CC2)cc1 (stereo not drawn)	4.6µM	?	.	.	.	?
CCOc1ccc(C(=O)CC(=O)C(=O)NCCc2ccc(OC)c(OC)c2)cc1	7.3µM	.	?	.	.	.
COc1ccc(-c2cc(C(=O)N3CCCCC3C)no2)cc1OC (stereo not drawn)	/	/	/	.	/	/
CCn1c(Cc2cccc3ccccc23)nnc1SCC(=O)Nc1nccs1	18µM	.	.	.	.	.
CCOc1ccc(C2=CC(c3cc(Br)ccc3F)n3ncnc3N2)cc1Cl (stereo not drawn)	.	.	/	.	/	/
CS(=O)(=O)c1cccc(-c2nnc(NC(=O)c3ccc(S(=O)(=O)N4CCCC4)cc3)o2)c1	.	.	.	.	.	.
COc1c(C(=O)Nc2ccc(Cc3ccncc3)cc2)ccc2ccccc12	2.9µM	13µM	?	.	.	23µM
Cc1cc(F)ccc1NC(=O)CS(=O)(=O)c1cccc2nsnc12	.	.	/	.	/	/
Cc1ccccc1-c1nc(CS(=O)(=O)CC(=O)NCc2cccc(Cl)c2)c(C)o1	.	.	/	.	/	/
O=C(NCC(c1cccs1)S(=O)(=O)c1cccs1)c1ccccc1 (stereo not drawn)	/	/	/	.	/	/
C=CCNC(=O)/C(=C/c1ccccc1OCC)NC(=O)c1ccccc1	12µM	.	.	.	.	.
CC1CCCCN1C(=O)c1cc(-c2ccc(Cl)c(Cl)c2)on1 (stereo not drawn)	18.4µM	.	.	.	.	?
Nc1ccc2nc(-c3ccccc3)[nH]c2c1	.	.	.	.	.	?
Cc1ccc(OCC(=O)Nc2ccc3nc(SCC(=O)N4CCOCC4)sc3c2)cc1C	/	/	/	.	/	/
N#Cc1cccc(NC(=O)N2CC3(CCN(C(=O)c4cccc(F)c4)CC3)C2)c1	/	/	/	.	/	/
COc1c(Cl)cnn(-c2ccc(Cl)c(Cl)c2)c1=O	?	.	?	.	.	23µM
COc1cc(/C=N/NC(N)=S)cc(Br)c1OCc1ccccc1F	18µM	.	.	.	.	?
Clc1ccc2c(N/N=C/c3ccc(Br)cc3)ccnc2c1	.	?	18.4µM	.	.	2.59µM
CCc1cccc(C)c1NC(=O)CN1C(=O)c2cccc3cccc1c23	.	.	/	.	/	/
O=C(NCCn1cc(SCc2cccc(F)c2)c2ccccc21)c1cccc(C(F)(F)F)c1	21µM	.	/	?	/	/
COc1ccccc1CNC(=O)CCc1c(C)nn(-c2ccc(N3CCCCC3)nn2)c1C	/	/	/	.	/	/
COc1ccc(NC(=O)CSc2nc(=O)n(CCN3CCOCC3)c3c2CCCC3)c(OC)c1	8.2µM	.	.	.	.	.
CCCN(CC(=O)Nc1ccc(F)c(F)c1F)C(=O)C1CC(=O)N(Cc2ccccc2)C1 (stereo not drawn)	.	.	.	.	.	.
